CYP2C19 activ: activators of human cytochrome P450 2C19. recombinant CYP2C19, luciferin-H EGE luminescence; stronger effect = higher value; 0 = fully inhibited enzyme, 1 = untreated enzyme. activation factor at 5 µM. 96,000 tested, under 10 active. AID 1025;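 active = activation factor of at least 2 at 5 µM in the primary screen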
CYP2C9 inhib: inhibitors of human CYP2C9; P11712; CYP2C9 Supersomes, luciferin-H conversion, luminescence; inhibition, % at 5 µM; 96,000 compounds, 20% hits; AID 777;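 active = blocking of liver enzyme CYP2C9 beyond about 50% at 5 µM, limit read from the data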
Target sequence (P11712 whole entry, looked up): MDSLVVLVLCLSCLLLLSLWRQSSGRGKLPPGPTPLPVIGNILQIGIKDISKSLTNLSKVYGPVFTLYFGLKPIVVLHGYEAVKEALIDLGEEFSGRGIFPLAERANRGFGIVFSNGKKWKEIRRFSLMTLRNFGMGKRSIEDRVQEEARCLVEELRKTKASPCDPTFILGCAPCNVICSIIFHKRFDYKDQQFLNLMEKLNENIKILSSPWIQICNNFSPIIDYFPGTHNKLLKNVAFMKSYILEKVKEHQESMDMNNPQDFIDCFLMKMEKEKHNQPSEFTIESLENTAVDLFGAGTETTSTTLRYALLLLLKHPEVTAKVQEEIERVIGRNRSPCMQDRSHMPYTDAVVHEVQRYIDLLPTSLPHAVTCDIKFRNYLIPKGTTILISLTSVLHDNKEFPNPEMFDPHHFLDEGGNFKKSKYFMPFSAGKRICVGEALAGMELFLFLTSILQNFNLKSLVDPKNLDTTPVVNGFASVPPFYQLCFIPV
CYP2C19 inhib: human CYP2C19 inhibition; CYP2C19 Supersomes, luciferin-H EGE luminescence, 30 min; inhibition, % at 5 µM; 96,000 compounds, 21% hits;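 active = CYP2C19 inhibition above a set limit at 5 µM in the primary screen, cut at about 50% in these data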
CYP2C9 act: CYP2C9 (human) activation; 96,000 compounds, 1.4% hits; recombinant CYP2C9, luciferin-H conversion, luminescence; stronger effect = higher value; factor 1 = untreated enzyme, 0 = blocked; activation factor at 5 µM; P11712;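 active = activation factor of 2 or more for CYP2C9 at a 5 µM dose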
Each line names hits and unclear results; the compound was inactive in the other large screens. An excerpt weighted towards active compounds, which were near 31% of everything screened.

Cc1cc(Br)c2[nH]c3c(c2c1)CCCC3=O	none
O=C(CSc1nc2ccccc2o1)Nc1nncs1	CYP2C9 inhib 55.4
CCCNc1c(N)c(=O)oc2ccccc12	none
CCCc1nc(SCc2ccccn2)c2c(=O)n(C)c(=O)n(C)c2n1	CYP2C9 inhib 71
COc1ccc(-c2oc(NC(=O)CSc3nncn3C)c(C#N)c2-c2ccc(OC)cc2)cc1	CYP2C9 inhib 58.0
COc1ccc(NC(=O)CN(c2cc(C)cc(C)c2)S(=O)(=O)c2c(C)n[nH]c2C)cc1	CYP2C9 inhib 69
COc1ccc(OC)c(S(=O)(=O)N(C)CC(=O)Nc2ccccc2OC)c1	CYP2C19 inhib 77
Cc1cc(C(F)(F)F)n(-c2nc(C(=O)N/N=C/c3ccc(F)cc3)cs2)n1	CYP2C9 inhib 55.2
CC(=O)Nc1ccc(S(=O)(=O)NCc2ccc(C)cc2)cc1	CYP2C19 inhib 60
O=c1c2c(n3nnnc3n1Cc1ccccc1)-c1ccccc1CC21CCCC1	CYP2C9 inhib 72.3
COc1cccc(/C=N/NC(=O)c2csc(-n3nc(C)cc3C(F)(F)F)n2)c1	none
Cc1ccc(S(=O)(=O)NCC2CCC(C(=O)NCCCN3CCOCC3)CC2)cc1 (stereo not given)	none
COC(=O)c1ccccc1NC(=O)c1cc(C2CC2)on1	none
COc1ccc(S(=O)(=O)N2CC(O)CC2C(=O)OCC(=O)Nc2ccc(Cl)cn2)cc1 (stereo not given)	CYP2C19 inhib 74
CCN1CCN(C(CNS(=O)(=O)c2ccc(OC)cc2)c2cccnc2)CC1 (stereo not given)	none
Cc1ccc(NC(=O)C2C(c3ccccc3)C=CC(c3ccccc3)C2C(=O)O)cc1 (stereo not given)	none
O=C1CCCN1c1ccc(CNS(=O)(=O)c2ccc(F)cc2)cc1	none
Cc1nn(C)c(Oc2cccc(Cl)c2)c1C=O	none
COc1cccc(-n2c(COc3ccc(C)cc3)nnc2SCC(N)=O)c1	CYP2C19 inhib 67
COC(=O)c1ccccc1NC(=O)C1CCCN(S(C)(=O)=O)C1 (stereo not given)	none
COc1ccc(-c2c[n+]3c4n2CCCCC4=C(c2ccc(Br)cc2)C3)cc1	none
Cc1c(CN(C)C(=O)CSc2nc(-c3ccco3)cc(C(F)(F)F)n2)cnn1C	none
CCc1nc(SCC(=O)Nc2ccc3c(c2)OCCO3)c2oc3ccccc3c2n1	CYP2C9 inhib 51.7
COc1ccc(/C=N/c2oc(-c3ccccc3)cc2C#N)cc1	none
Cc1cc(C(=O)NCc2cccnc2)n(-c2ccccc2)n1	CYP2C19 inhib 59.7
O=C(Nc1cccc(C(F)(F)F)c1)c1cc(-c2ccc(F)cc2)on1	CYP2C9 act 3.5
O=C([C@H](Cc1ccccc1)NS(=O)(=O)c1ccc(Cl)cc1)N1CC[C@@]2(O)CCCC[C@H]2C1	none
O=C(Nc1ccc2oc(-c3ccccc3)nc2c1)c1ccncc1	none
COc1cccc2c1OC1(C)CC2/C(=C(\C)O)C(=O)N1 (stereo not given)	none
CC1=CC(=NOC(=O)/C=C/c2ccccc2)C=C(C)C1=O	none
CN(C)S(=O)(=O)c1ccc(Cl)c(C(=O)NCc2ccco2)c1	none
Clc1ccc(SCc2cc(-c3ccc(Cl)cc3)on2)cc1	none
CCOc1ccc2[nH]c(=O)c(CN(Cc3ccco3)C(CC)c3nnnn3Cc3ccccc3)cc2c1 (stereo not given)	none
CSc1nc2nccc(-c3ccc(Oc4ccccc4)cc3)n2n1	CYP2C9 inhib 56, CYP2C19 inhib 51
CCOC(=O)N1CCN(S(=O)(=O)c2ccc3c(c2)SCC(=O)N3)CC1	none
N#CC1=C(N)Oc2n[nH]c(-c3cccs3)c2C1c1ccoc1 (stereo not given)	none
O=C(Nc1nc(-c2ccccc2)cs1)C1CCCO1 (stereo not given)	CYP2C9 inhib 54, CYP2C19 inhib 62
Cc1ccccc1NC(=O)CC1SC(=NC2CCCCC2)NC1=O (stereo not given)	CYP2C9 inhib 67
CCS(=O)(=O)N1CCN(C(=O)c2ccc(-c3ccccc3)cc2)CC1	none
COc1cc2c(C(=O)N3CCN(Cc4ccc5c(c4)OCO5)CC3)cn(C)c(=O)c2cc1OC	none
Cc1ccc(C(C)C)c(Oc2nnnn2-c2ccccc2)c1	CYP2C9 inhib 76, CYP2C19 inhib 91
CC1=NC(C(F)(F)F)(C(F)(F)F)C2=C(CC(C)(C)CC2=O)N1Cc1ccco1	CYP2C9 inhib 54, CYP2C19 inhib 56
CCCCOC(=O)Nc1cccc(Cl)c1C	CYP2C19 inhib 55.9
COc1cccc(C2=NOC(C(=O)Nc3cccc(C(C)=O)c3)C2)c1 (stereo not given)	none
Cc1ccc(C(=O)Nc2ccc3c(c2)OCCO3)o1	none
Cc1ccc(CNC(=O)c2nc3nc(C)cc(C)n3n2)cc1	none
CCNc1nc(NC(C)C)nc(N(C#N)Cc2ccccc2)n1	none
CCC(C)NC(=O)c1ccccc1NS(=O)(=O)c1ccc(OC)c(OC)c1 (stereo not given)	CYP2C19 inhib 79.6
S=c1[nH]nc(-c2ccc(Br)o2)n1Cc1ccccc1	CYP2C9 inhib 60, CYP2C19 inhib 61
COC(=O)Cn1cnc2sc(C)c(S(=O)(=O)N3CCC(C)CC3)c2c1=O	none
CC12CC(NC(=O)N1c1cccc(C(=O)NCc3ccc4c(c3)OCO4)c1)c1cc(Cl)ccc1O2 (stereo not given)	CYP2C9 inhib 79, CYP2C19 inhib 59
Cc1cccc(NCCNc2cccc(C)c2)c1	none
COc1ccc(NC(=O)CN2CCN(c3ccccc3F)CC2)cc1	CYP2C9 inhib 68, CYP2C19 inhib 55
CC(C)(C)C1CCc2[nH]nc(C(=O)O)c2C1 (stereo not given)	none
CC1CN(c2oc(Cc3cccc4ccccc34)nc2C#N)CC(C)O1 (stereo not given)	CYP2C9 inhib 59.7, CYP2C19 inhib 64.2
Cc1cc2nc(-c3ccc(SCC(=O)N4CCOCC4)nc3)[nH]c2cc1C	none
Cc1ccccc1-c1noc(-c2ccc(O)cc2)n1	CYP2C19 inhib 58.9
COc1ccc(C2CCCN2C(=O)Nc2ccccc2)cc1OC (stereo not given)	CYP2C19 inhib 72
COc1ccc2c(CC(=O)NCc3ccc4c(c3)OCO4)coc2c1	CYP2C9 inhib 89, CYP2C19 inhib 96
O=C(COC(=O)Cc1cccs1)Nc1ccc(F)c(F)c1F	CYP2C19 inhib 74.8
COC(=O)CC1=C(C(=O)OC)C(c2ccncc2)C(C#N)=C(N)O1 (stereo not given)	CYP2C9 inhib 80, CYP2C19 inhib 80
CCc1ccc(NC(=O)CSc2nnc(-c3cccs3)n2CC)cc1	CYP2C9 inhib 52
CC1=[N+]([O-])C(C)(C)CC(C)(C)c2ccccc21	none
